Compound activity deposited in PubChem BioAssay by The Scripps Research Institute Molecular Screening Center.
DAX1 inh-1: blocks DAX1 repression of SF-1 activated StAR promoter; HEK293T StAR-luciferase reporter, SF-1/DAX-1 repression relief; inhibition, % at 6.8 µM; 370,000 compounds, 1.1% hits;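 active = inhibition above the mean over all tested compounds plus 3 SD, cut at about 3.6% in these data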;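 note: 0% = DAX-1 cells with DMSO and 100% = cells lacking DAX-1 with DMSO; higher inhibition means more luminescence from relief of DAX-1 repression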
hcDAF12 agonist: activators of H. contortus DAF-12 nuclear receptor | activation, % at 6.8 µM | HEK293 hcDAF-12 lit1-tk-luc reporter, luminescence; 0% DMSO, 100% Δ7-dafachronic acid | 370,000 compounds, 1.4% hits | AID 652067;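 active = activation above the mean of all tested compounds plus 3 SD, cut at about 5.5% in these data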;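 note: 100% = response to 3 µM Δ7-dafachronic acid high control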
DAX1 inh-2: NR0B1 (DAX1) inhibition | AID 504766 | 340,000 compounds, 0.99% hits | HEK293 Gal4-DAX1 luciferase reporter, luminescence | inhibition, % at 6.75 µM;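 active = inhibition above the mean over all tested compounds plus 3 SD, cut at about 4.2% in these data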;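 note: 0% = DAX1-transfected cells with DMSO and 100% = empty-vector control cells with DMSO; inhibition shows as a rise in luminescence from relieved DAX1 repression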
Target sequence (P51843 207-470 limits assumed): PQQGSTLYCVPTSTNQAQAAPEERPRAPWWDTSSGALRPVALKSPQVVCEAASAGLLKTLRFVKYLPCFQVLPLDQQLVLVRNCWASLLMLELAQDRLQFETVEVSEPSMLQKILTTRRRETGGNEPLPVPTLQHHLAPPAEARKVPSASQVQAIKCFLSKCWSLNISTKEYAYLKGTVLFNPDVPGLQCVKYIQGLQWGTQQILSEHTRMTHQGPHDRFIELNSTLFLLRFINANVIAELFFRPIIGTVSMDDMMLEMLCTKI
AHR activator: human AHR activation. activation, % at 5 µM. P35869. 320,000 compounds, 2.5% hits. AID 2796. AHR-responsive luciferase reporter cells, luminescence; in the data active = activation above about 47%;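 note: 0% = vehicle wells and 100% = reference agonist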
hgDAF12 agonist: agonists of H. glycines DAF-12 nuclear receptor | HEK293 GAL4-hgDAF12 UAS-luciferase reporter, agonist luminescence; normalized to butyrate control | activation, % at 6.8 µM | 370,000 compounds, 1.8% hits | AID 687014;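 active = activation above a cutoff set at the mean of all screened compounds plus 3 SD, cut at about 10% in these data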;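 note: 0% = DMSO wells and 100% = sodium butyrate wells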
ssDAF12 agonist: S. stercoralis DAF-12 activation, primary screen. HEK293 ssDAF-12/GRIP1 lit1-tk-luc reporter, luminescence; % of 3 µM dafachronic acid response. activation, % at 6.8 µM. 370,000 compounds, 1% hits;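 active = activation above the mean over all tested compounds plus 3 SD, cut at about 0.9% in these data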;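 note: 0% = DMSO-only wells and 100% = 3 µM delta7-dafachronic acid wells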
* marks the source's active call; other numbers are inactive results; x = no result given. Hits are enriched below; roughly 5.7% of the tested compounds scored in any of these assays.

SMILES	DAX1 inh-1	hcDAF12 agonist	DAX1 inh-2	AHR activator	hgDAF12 agonist	ssDAF12 agonist
COc1cc(-c2cnc3c(NC=O)cc(-c4ccc(N5CCN(C)CC5)cc4)cn23)cc(OC)c1OC	3	3	x	x	11*	0
C=CCn1cccc(C(=O)Nc2ccc(N(C)C)cc2)c1=O	1	-1	1	15	11*	0
C=CCc1cc(C)ccc1OCCOCCn1ccnc1	0	-3	0	55*	-3	-2
COc1cc(-c2cnc3c(NC(C)=O)cc(-c4ccc(N5CCN(C)CC5)cc4)cn23)cc(OC)c1OC	-4	-5	x	x	-10	-2
CC1(C)CC(=O)C=C(c2ccc(COC(=O)c3ccccc3)cc2)C1=O	3.9*	3	2	x	11*	0
CC(NC(=O)C1CCCCC1)C(c1cccs1)N1CCN(C)CC1 (configuration not stated)	1	0	2	3	1	-1
Cc1cc(C)cc(C(=O)NCCCc2ccccc2)c1	0	-3	1	3	-3	-2
Cc1ccc(Nc2ccccc2)cc1	1	0	0	1	1	-1
Cc1sc2ccccc2c1CNC[C@H]1O[C@@H](n2cnc(C(N)=O)n2)[C@H](O)[C@@H]1O	1	-1	1	x	-3	1.0*
COc1cc(OC)cc(C(=O)Nc2ccc3c(c2)n(C)c(=O)n3C)c1	0	-1	1	38	-2	0
Cc1cc(C)cc(NC2=NC3(CCCCC3)N=C(N)N2)c1	-1	0	0	56*	2	-1
COc1cccc(CNC(=O)C2CCCN(c3cnccn3)C2)c1 (configuration not stated)	0	0	0	25	1	-1
CCN1C(=O)C(CC(=O)Nc2ccc(OC)cc2)N(Cc2cccnc2)C1=S (configuration not stated)	-1	-2	0	1	0	2.7*
CNC(=O)CN(c1ccc(OC)cc1)S(=O)(=O)c1ccc(F)cc1	1	0	0	2	2	0
O=C(Nc1ccc(Cl)c([N+](=O)[O-])c1)Nc1nc2ccccc2s1	x	x	x	46	x	x
Cn1c(=O)c2c(SCc3cccnc3)nc(C3CC3)nc2n(C)c1=O	0	-1	0	75*	1	0
CCOC(=O)N1CCN(C(=O)c2ccc(OC)c(OC)c2)CC1	-1	-1	0	2	2	-2
CC(C)N1CCC2(CC1)Oc1ccc(Br)cc1C1CC(c3cccnc3)=NN12 (configuration not stated)	1	2	2	37	2	0
CS(=O)(=O)N1CCN(Cc2cc(=O)n3ccsc3n2)CC1	0	-1	5.2*	0	-1	-2
COc1cc(C#Cc2c(-c3cncn3C)n(C)c3ccc(-c4cnc(OC)nc4)cc23)cc(OC)c1	-1	-4	-1	51*	-2	-2
CNC(=O)Nc1ccccc1F	0	0	3	2	3	-1
O=C(Nc1ccccc1)NC1CCCCCCC1	1	4	x	3	8	0
CCCOc1cccc(C(=O)Nc2cccnc2)c1	1	0	0	16	5	-1
O=C(/C=C(\Nc1cccc(C(F)(F)F)c1)c1ccccc1)c1ccccc1	1	-1	x	x	2	-1
CCCCc1nn2c(N)c(/C=C3\C=Nc4ccccc43)c(=O)nc2s1	-1	4	0	8	-3	2.7*
SMILES	DAX1 inh-1	hcDAF12 agonist	DAX1 inh-2	AHR activator	hgDAF12 agonist	ssDAF12 agonist
CCSc1nsc(NC(=O)Nc2ccccc2F)n1	0	2	1	78*	11*	-1
CN1C(=S)SC(N(O)C(=O)Nc2cccc3ccccc23)C1(C)C (configuration not stated)	0	4	1	75*	-2	0
CC(C)C[C@@H]1NC(=O)[C@H](CO)NC(=O)c2cc([N+](=O)[O-])cc(I)c2OCC[C@@H](C(N)=O)NC1=O	x	x	1	0	x	x
Cn1c(/C=C/c2ccc(Cl)cc2Cl)c([N+](=O)[O-])c(=O)n(C)c1=O	0	0	1	10	-1	-1
COc1ccc(-c2nnc(Nc3nc4c(OC)cccc4s3)o2)cc1	0	4	0	75*	2	0
CC(C)c1ccc(/C=C/C(=O)NCCCc2ccccc2)cc1	1	-2	0	14	1	-1
Cc1cccc(C(=O)O/N=C(\N)c2ccc(Cl)cc2)c1	0	5.6*	1	55*	5	1.0*
O=C(NCc1ccccc1)c1nc2ccccc2s1	-1	1	1	-1	2	-2
COC(=O)c1cc(OC)c(OC)cc1NC(=S)Nc1cccc(Cl)c1	0	-1	0	9	2	-1
Nc1nc(CSCCO)nc(Nc2ccccc2)n1	0	1	1	12	2	-1
CCOC(=O)CC(=O)CSc1nc2ccc(C)cc2cc1C#N	3.8*	4	6.7*	9	11*	0.9*
NC(=O)C1CCN(CC(O)COc2ccc(-c3ccccc3)cc2)CC1 (configuration not stated)	1	-2	5.6*	x	-4	0
COc1ccc(-c2[nH]ncc2CN2CCN(Cc3cccs3)CC2)cc1F	0	0	7.8*	2	-1	-1
COc1cccc(NC(=O)CSc2nc3n[nH]c(C)c3c(=N)n2-c2cccc(OC)c2)c1	-1	-2	0	19	-1	-1
O=C(Nc1nc2ccsc2c(=O)s1)c1ccco1	0	1	x	-1	8	-1
CC(C)COc1ccc(-c2nnc(-c3ccncc3)o2)cc1	1	3	2	12	5	-1
Cc1cc(C)cc(OCC(=O)Nc2nonc2NC(=O)COc2cc(C)cc(C)c2)c1	0	-1	0	8	0	-1
COc1ccc(-c2csc(NC(=O)c3ccco3)n2)cc1	1	2	2	-2	9	0
Cn1cccc1/C=N/NC(=O)c1ccncc1	0	6.2*	x	9	-1	-1
CC(NC(=O)/C(C#N)=C/c1ccc(N2CCOCC2)cc1)c1ccccc1 (configuration not stated)	-1	-4	-1	47*	0	-2
Brc1ccc(-c2cnc3n2CCCC3)cc1	-1	0	0	8	0	-2
COc1cc(C(=O)NCCC(C)C)ccc1OCc1ccc(Cl)cc1Cl	0	-2	0	-3	2	-1
COC(=O)CC1CC2(C(=O)OC)c3[nH]c4ccccc4c3CCN2C1=O (configuration not stated)	0	3	x	x	1	0
Cn1c(-[n+]2c(-c3ccccc3)cc(-c3ccccc3)cc2-c2ccccc2)nc2c([N+](=O)[O-])cccc21	-1	5	-2	68*	-2	0
